Test results reported in PubChem BioAssay (Tox21).
Values joined by “and” are separate entries in the source; they are usually repeats but may differ in a detail not shown here. Identical values can stand only once. Inconclusive results are not listed. Some compounds were tested as several samples or in several runs, with calls that do not always agree. Active and inactive are the calls of the source. Unless noted, calls follow the shape of the dose curve; as a rule, active = well fitted curve in the direction sought with a large enough effect in the repeat runs; inconclusive = weak or mixed curves; inactive = no such curve, though single readings can be large; an effect the other way counts as inactive or inconclusive.

Experiments:
[1] = qHTS assay to identify small molecule agonists of H2AX - cell viability counter screen (AID 1224847; calls by dose curve; also: nearly all actives have a fitted effect of over 30% in size; also: potency is read from the fitted curve at half-maximal effect)
Procedure, shortened: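 Compounds tested at 15 concentrations were incubated 3 hr at 37C with wild-type CHO-K1 cells; cellular ATP-based luminescence (CellTiter-Glo) indicated viability.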

[2] = qHTS RealTime-Glo MT Cell Viability Assay in HEK293 cells - 32 hour (AID 1224868); also: nearly all actives have a fitted effect of over 50% in size; also: potency is read from the fitted curve at half-maximal effect
Procedure, shortened: (§1)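 Cells + reagent dispensed (600 cells/well, HEK293) → 5 h at 37 C/5% CO2 → 23 nL compound in DMSO pinned → 40 h at 37 C → luminescence read at 0, 8, 16, 24, 32, 40 h.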

[3] = A CellTox Green Cytotoxicity Assay to monitor cytotoxicity in HEK293 cells - 0 hour (AID 1224869); also: nearly all actives have a fitted effect of over 50% in size
Procedure, shortened: (§2)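 HEK293 cells, 600/well, were preincubated 5 hours and then exposed to compounds at 37 C for up to 40 hours. A cell-impermeant cyanine dye staining dead-cell DNA was read by fluorescence at 0, 8, 16, 24, 32 and 40 h time points.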

[4] = A CellTox Green Cytotoxicity Assay to monitor cytotoxicity in HEK293 cells - 40 hour (AID 1224871); also: nearly all actives have a fitted effect of over 45% in size; also: potency is read from the fitted curve at half-maximal effect
Procedure, shortened: as §2

[5] = qHTS RealTime-Glo MT Cell Viability Assay in HEK293 cells - 16 hour (AID 1224872); also: nearly all actives have a fitted effect of over 50% in size; also: potency is read from the fitted curve at half-maximal effect
Procedure, shortened: as §1

[6] = qHTS RealTime-Glo MT Cell Viability Assay in HepG2 cells - 8 hour (AID 1224873); also: nearly all actives have a fitted effect of over 55% in size; also: potency is read from the fitted curve at half-maximal effect
Procedure, shortened: (§3)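 HepG2 cells mixed with RealTime-Glo MT reagents (NanoLuc plus cell-permeant prosubstrate) were seeded at 600 cells/well, incubated 5 h at 37 C/5% CO2, then pinned with compounds in DMSO; nonlytic luminescence tracked viability during 40 h treatment.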

[7] = qHTS RealTime-Glo MT Cell Viability Assay in HEK293 cells - 40 hour (AID 1224874); conditions: RealTime-Glo luminescence; max response: stronger effect = lower value; also: nearly all actives have a fitted effect of over 50% in size; also: potency is read from the fitted curve at half-maximal effect
Procedure, shortened: (§4)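 600 cells/well were plated with the nonlytic NanoLuc/prosubstrate reagent, pre-incubated 5 h, then given 23 nL of compound in DMSO. Incubation at 37 C for 40 h, with luminescence from viable-cell-reduced substrate read repeatedly from 0 h.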

[8] = A CellTox Green Cytotoxicity Assay to monitor cytotoxicity in HEK293 cells - 24 hour (AID 1224875); also: nearly all actives have a fitted effect of over 45% in size; also: potency is read from the fitted curve at half-maximal effect
Procedure, shortened: as §2

[9] = A CellTox Green Cytotoxicity Assay to monitor cytotoxicity in HepG2 cells - 16 hour (AID 1224876); also: nearly all actives have a fitted effect of over 45% in size; also: potency is read from the fitted curve at half-maximal effect
Procedure, shortened: (§5)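 HepG2 cells, 600/well, preincubated 5 h with CellTox Green dye, then exposed to Tox21 compounds in DMSO at 37 C for up to 40 h. Dead-cell DNA fluorescence read at the indicated time point.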

[10] = A CellTox Green Cytotoxicity Assay to monitor cytotoxicity in HepG2 cells - 24 hour (AID 1224878); also: nearly all actives have a fitted effect of over 45% in size; also: potency is read from the fitted curve at half-maximal effect
Procedure, shortened: as §5

[11] = A CellTox Green Cytotoxicity Assay to monitor cytotoxicity in HepG2 cells - 40 hour (AID 1224879); also: nearly all actives have a fitted effect of over 40% in size; also: potency is read from the fitted curve at half-maximal effect
Procedure, shortened: as §5

[12] = qHTS RealTime-Glo MT Cell Viability Assay in HEK293 cells - 0 hour (AID 1224880); also: nearly all actives have a fitted effect of over 45% in size; also: potency is read from the fitted curve at half-maximal effect
Procedure, shortened: as §4

[13] = A CellTox Green Cytotoxicity Assay to monitor cytotoxicity in HEK293 cells - 32 hour (AID 1224881); also: nearly all actives have a fitted effect of over 40% in size; also: potency is read from the fitted curve at half-maximal effect
Procedure, shortened: as §2

[14] = qHTS RealTime-Glo MT Cell Viability Assay in HepG2 cells - 40 hour (AID 1224870); also: nearly all actives have a fitted effect of over 50% in size; also: potency is read from the fitted curve at half-maximal effect
Procedure, shortened: as §3

[15] = qHTS assay to identify small molecule agonists of H2AX (AID 1224845; active = well fitted activation curve with a large enough effect in the signal ratio in the repeat runs, not every such curve was filed as active; the % refers to the signal ratio)
Procedure, shortened: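 Wild-type CHO-K1 cells plated overnight, then exposed 3 hr at 37C to compounds at 15 concentrations (0.76% DMSO). Lysed, then HTRF anti-pH2AX(S139)-cryptate/anti-H2AX-d2 detection after 24 hr at room temperature; emissions 665 and 620 nm.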

[16] = qHTS RealTime-Glo MT Cell Viability Assay in HepG2 cells - 32 hour (AID 1224877); also: nearly all actives have a fitted effect of over 55% in size; also: potency is read from the fitted curve at half-maximal effect
Procedure, shortened: (§6)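 Real-time, nonlytic viability: 600 HepG2 cells/well mixed with NanoLuc enzyme plus prosubstrate; 5 h settle, compound (DMSO) added by pintool; luminescence monitored over 40 h at 37 C.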

[17] = qHTS assay to identify small molecule antagonists of the estrogen related receptor (ERR) signaling pathway from Tox21 library (AID 1224848); also: nearly all actives have a fitted effect of over 50% in size; also: potency is read from the fitted curve at half-maximal effect
Procedure, shortened: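 Cells: ERR line, 2,000/well; 6 h preincubation 37 C/5% CO2. Cpd in DMSO via pin tool; 18 h, 37 C. ONE-Glo, 30 min RT, luminescence.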

[18] = qHTS assay to identify small molecule agonists of the hypoxia (HIF-1) signaling pathway (AID 1224846; active = well fitted activation curve with a large enough effect in the signal ratio in the repeat runs, not every such curve was filed as active; the % refers to the signal ratio)
Procedure, shortened: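 HRE-bla ME-180 beta-lactamase reporter cells in medium with 0.5% dialyzed FBS, pre-incubated 5 h then exposed to compounds 17 h at 37C, 5% CO2; reporter induction read with CCF4-AM FRET substrate.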

[19] = qHTS assay to identify small molecule agonists of the estrogen related receptor (ERR) signaling pathway from Tox21 library (AID 1224849; calls by dose curve; also: nearly all actives have a fitted effect of over 15% in size); conditions: ERR reporter cell line, ONE-Glo luciferase, 18 h; at 92.4 µM (top of the series)
Procedure, shortened: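 ERR reporter cells (NTP line) pre-incubated 6 hours at 37 C, then exposed to compounds for 18 hours at 37 C. ONE-Glo luciferase luminescence was read after 30 minutes at room temperature.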

[20] = qHTS RealTime-Glo MT Cell Viability Assay in HepG2 cells - 24 hour (AID 1224867); also: nearly all actives have a fitted effect of over 50% in size
Procedure, shortened: as §6
% is scaled to controls: 0 for no effect and ±100 for the full control effect.

O=C(O[C@@H]1Cc2c(O)cc(O)cc2O[C@@H]1c1cc(O)c(O)c(O)c1)c1cc(O)c(O)c(O)c1
active: Potency [2] 7.48 µM | Potency [5] 11.9 µM | Potency [7] 7.48 µM
inactive: Potency [1] | Potency [3] | Potency [4] | Potency [6] | Potency [8] | Potency [9] | Potency [10] | Potency [11] | Potency [12] | Potency [13]

CC(C)(C)c1cc(C(C)(C)C)c(O)c(C(C)(C)C)c1
active: Potency [1] 101 µM | Potency [4] 54.9 µM and 34.7 µM | Potency [8] 54.9 µM and 38.9 µM | Potency [10] 54.9 µM | Potency [11] 49 µM | Potency [13] 54.9 µM and 34.7 µM
inactive: Potency [3] | Potency [14] | Potency [5] | Potency [6] | max response [7] -7.81% | Potency [12]

CC(=O)N[C@@H](CS)C(=O)O
inactive: Potency [15] | Potency [1] | Potency [2] | Potency [3] | Potency [14] | Potency [4] | Potency [5] | Potency [6] | max response [7] 3.06% and 6.4% | Potency [8] | Potency [9] | Potency [16] | Potency [10] | Potency [11] | Potency [12] | Potency [13]

Nc1nc2ccccc2[nH]1
inactive and 216 nM (active): Potency [11]
inactive: Potency [15] | Potency [1] | Potency [3] | Potency [14] | Potency [4] | Potency [5] | max response [7] 0.0562% and 7.05% | Potency [8] | Potency [9] | Potency [16] | Potency [10] | Potency [12] | Potency [13]

c1ccc2c(c1)-c1cccc3c1c-2cc1ccccc13
active: Potency [1] 78.2 µM and 89.8 µM
1.91 µM (active) and inactive: Potency [11]
inactive: Potency [15] | Potency [2] | Potency [3] | Potency [14] | Potency [4] | Potency [5] | max response [7] 1.04% | Potency [8] | Potency [9] | Potency [16] | Potency [10] | Potency [12] | Potency [13]

CCN(CC)C(=S)SSC(=S)N(CC)CC
inactive: Potency [1] | Potency [3] | Potency [12]
active: Potency [17] 243 nM and 55.8 nM and 298 nM | Potency [2] 174 nM and 89.1 nM and 13.4 µM | Potency [14] 100 nM | Potency [4] 155 nM and 5.62 µM and 84.9 nM | Potency [5] 89.1 nM and 13.4 µM | Potency [6] 44.7 µM | Potency [7] 174 nM and 656 nM and 13.4 µM | Potency [16] 89.1 nM | Potency [10] 158 nM and 95.2 nM | Potency [11] 0.1 µM
50.1 µM (active) and inactive: Potency [9]
141 nM (active) and inactive: Potency [13]

Cc1cc(C2(c3cc(C)c(O)cc3C)OS(=O)(=O)c3ccccc32)c(C)cc1O
inactive: Potency [18] | Potency [1] | Potency [2] | Potency [3] | Potency [14] | Potency [4] | Potency [5] | max response [7] -21.7% and -18.4% | Potency [8] | Potency [9] | Potency [10] | Potency [13]
active: Potency [12] 27.5 µM and 24.5 µM
61.1 µM (active) and inactive: Potency [17]

Nc1ccc(O)cc1
22.5 µM (active) and inactive: Potency [17]
inactive: Potency [18] | Potency [1] | activity change, positive = activation [19] -66.4% | Potency [20] | Potency [3] | Potency [14] | max response [7] 18.9% | Potency [8] | Potency [9] | Potency [16] | Potency [10] | Potency [12] | Potency [13]
40.4 µM (active) and inactive: Potency [5]
active: Potency [7] 32.1 µM
50.9 µM (active) and inactive: Potency [6]
25.5 µM (active) and inactive: Potency [4]

NCCCCCC(=O)O
inactive: Potency [15] | Potency [1] | Potency [3] | Potency [14] | Potency [4] | Potency [5] | Potency [6] | max response [7] -0.0726% | Potency [8] | Potency [9] | Potency [10] | Potency [11] | Potency [12] | Potency [13]
